The structures appear in SMILES notation. This is part of a sample that, as a whole, favours compounds with a hit. Of some 79,000 tested, about 15% had one in any assay. Unmarked numbers belong to inactive results. The source made the active and inactive calls. No stated cut-off is given here; in the data, active means growth inhibition above about 70%; inactive means the rest.

Assay [1] can be described thus: NCI Yeast Anticancer Drug Screen. Data for the rad50 strain (AID 155).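 Further: 0% = growth of vehicle-only cultures of the same strain.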 To be noted: S. cerevisiae rad50 strain growth inhibition, hits give high values. In outline: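 Growth of the mutant yeast was measured after compound exposure and referenced to vehicle-treated cultures.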
The nature of assay [2]: NCI Yeast Anticancer Drug Screen. Data for the mec2-1 strain (AID 157). The following applies: S. cerevisiae mec2-1 strain, hits give high values. In outline:
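Each compound was tested on mec2-1 yeast, a strain altered in DNA damage repair or cell cycle control. Growth inhibition is reported relative to vehicle.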

Assay [3] can be described thus: NCI Yeast Anticancer Drug Screen. Data for the sgs1 mgt1 strain (AID 161).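 Further: 0% = growth of cultures given vehicle only.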 The following applies: S. cerevisiae sgs1 mgt1 strain, hits give high values. Put shortly:
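Genetically altered yeast, compound exposure, growth inhibition relative to vehicle.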

The nature of assay [4]: NCI Yeast Anticancer Drug Screen. Data for the cln2 rad14 strain (AID 165).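 Further: 0% = growth equal to vehicle treated cultures.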 The following applies: S. cerevisiae cln2 rad14 strain, hits give high values. Put shortly: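 Test compounds were added to cln2 rad14 yeast cultures; inhibition of growth was then determined by comparison with vehicle treatment.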
Assay [5] is described as follows: NCI Yeast Anticancer Drug Screen. Data for the bub3 strain (AID 167). The following applies: S. cerevisiae bub3 mutant strain, hits give high values. Put shortly: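 Whole-cell yeast assay. The mutant strain was incubated with compounds, and growth inhibition was determined by comparison with vehicle-treated cells.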
Assay [6] is described as follows: NCI Yeast Anticancer Drug Screen. Data for the mlh1 rad18 strain (AID 175). The following applies: S. cerevisiae mlh1 rad18 strain growth inhibition, hits give high values. Put shortly: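 Inhibition values reflect reduced growth of mutant yeast versus vehicle-treated controls following compound exposure; the mutations affect DNA damage repair.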
The mark [7] stands for this setting: at 5.0 µM (retest, dose inferred, filed as 0.5).
[8] abbreviates: at 50.0 µM (retest, dose inferred, filed as 5.0).

In the case of `Clc1ccccc1CCc1cc(-c2ccccc2)n[nH]1`, the growth inhibition was -14% in assay [1] (setting [7]); 97% (active) in assay [1] (setting [8]); 96.8% (active) in assay [1] (at 50.0 µM); -26% in assay [2] (setting [7]); 98% (active) in assay [2] (setting [8]); 94.7% (active) in assay [2] (at 50.0 µM). For the same molecule, the growth inhibition in assay [3] (setting [7]) is -6%; in assay [3] (setting [8]), 97% (active); in assay [3] (at 50.0 µM) it was 95.6% (active); in assay [4] (setting [7]), -13%; in assay [4] (setting [8]) it was 97% (active); in assay [4] (at 50.0 µM), 88.9% (active). In addition, the growth inhibition in assay [5] (setting [7]) is 16%; in assay [5] (setting [8]), 97% (active); in assay [5] (at 50.0 µM) it was 93.2% (active); in assay [6] (setting [7]), -4%; in assay [6] (setting [8]), 97% (active); in assay [6] (at 50.0 µM) it was 97.7% (active).
With `CCCCCC(C)NCCOC(=O)c1ccccc1` (configuration not stated), the growth inhibition is 3% in assay [1] (setting [7]); 78% (active) in assay [1] (setting [8]); 50.8% in assay [1] (at 50.0 µM); -13% in assay [2] (setting [7]); 82% (active) in assay [2] (setting [8]); -10.7% in assay [2] (at 50.0 µM). In addition, the growth inhibition was -8% in assay [3] (setting [7]); 79% (active) in assay [3] (setting [8]); 59.4% in assay [3] (at 50.0 µM); 0% in assay [4] (setting [7]); 26% in assay [4] (setting [8]); 67.2% in assay [4] (at 50.0 µM). Further, the growth inhibition was 3% in assay [5] (setting [7]); 84% (active) in assay [5] (setting [8]); 75.5% (active) in assay [5] (at 50.0 µM); 18% in assay [6] (setting [7]); 89% (active) in assay [6] (setting [8]); 40.5% in assay [6] (at 50.0 µM).
Turning to `CCCCCC(CN(C)C)C(=O)/C=C/c1ccc(Cl)cc1` (configuration not stated), the growth inhibition is 21% in assay [1] (setting [7]); 99% (active) in assay [1] (setting [8]); 99.2% (active) in assay [1] (at 50.0 µM); -1% in assay [2] (setting [7]); 100% (active) in assay [2] (setting [8]); 99.3% (active) in assay [2] (at 50.0 µM). Besides, the growth inhibition in assay [3] (setting [7]) was 6%; in assay [3] (setting [8]), 99% (active); in assay [3] (at 50.0 µM), 99.3% (active); in assay [4] (setting [7]), -1%; in assay [4] (setting [8]), 99% (active); in assay [4] (at 50.0 µM), 99.2% (active). Besides, the growth inhibition is 5% in assay [5] (setting [7]); 98% (active) in assay [5] (setting [8]); 99.3% (active) in assay [5] (at 50.0 µM); 33% in assay [6] (setting [7]); 99% (active) in assay [6] (setting [8]); 99.2% (active) in assay [6] (at 50.0 µM).
`CC1(C)N([O-])[N+](=O)C1(Br)c1ccccc1` (configuration not stated): the growth inhibition was 22% in assay [1] (setting [7]); 99% (active) in assay [1] (setting [8]); 86.7% (active) in assay [1] (at 50.0 µM); 17% in assay [2] (setting [7]); 100% (active) in assay [2] (setting [8]); 93.8% (active) in assay [2] (at 50.0 µM). Moreover, the growth inhibition in assay [3] (setting [7]) was -6%; in assay [3] (setting [8]), 95% (active); in assay [3] (at 50.0 µM), 92.6% (active); in assay [4] (setting [7]) it was 8%; in assay [4] (setting [8]), 64%; in assay [4] (at 50.0 µM) it was 90.2% (active). Besides, the growth inhibition is -24% in assay [5] (setting [7]); 96% (active) in assay [5] (setting [8]); 87.5% (active) in assay [5] (at 50.0 µM); 25% in assay [6] (setting [7]); 99% (active) in assay [6] (setting [8]); 84.5% (active) in assay [6] (at 50.0 µM).
For the molecule `[C](#[C][Sn]([c]1ccccc1)([c]1ccccc1)[c]1ccccc1)[Sn]([c]1ccccc1)([c]1ccccc1)[c]1ccccc1`, the growth inhibition in assay [1] (setting [7]) was 98% (active); in assay [1] (setting [8]), 95% (active); in assay [1] (at 50.0 µM), 97.5% (active); in assay [2] (setting [7]), 99% (active); in assay [2] (setting [8]) it was 97% (active); in assay [2] (at 50.0 µM) it was 98.3% (active). The growth inhibition in assay [3] (setting [7]) was 99% (active); in assay [3] (setting [8]) it was 97% (active); in assay [3] (at 50.0 µM), 96.5% (active); in assay [4] (setting [7]), 98% (active); in assay [4] (setting [8]) it was 95% (active); in assay [4] (at 50.0 µM), 98.4% (active). For the same molecule, the growth inhibition was 98% (active) in assay [5] (setting [7]); 96% (active) in assay [5] (setting [8]); 98.8% (active) in assay [5] (at 50.0 µM); 98% (active) in assay [6] (setting [7]); 97% (active) in assay [6] (setting [8]); 96.9% (active) in assay [6] (at 50.0 µM).
For the molecule `CN(Cc1ccccc1)CC(O)c1ccc(/C=C/c2ccc(Cl)cc2)cc1` (configuration not stated), the growth inhibition in assay [1] (setting [7]) is 55%; in assay [1] (setting [8]), 66%; in assay [1] (at 50.0 µM), 86.1% (active); in assay [2] (setting [7]), 38%; in assay [2] (setting [8]), 66%; in assay [2] (at 50.0 µM), 65.5%. Moreover, the growth inhibition in assay [3] (setting [7]) was 87% (active); in assay [3] (setting [8]) it was 92% (active); in assay [3] (at 50.0 µM) it was 95.9% (active); in assay [4] (setting [7]), 52%; in assay [4] (setting [8]) it was 64%; in assay [4] (at 50.0 µM), 87.6% (active). The growth inhibition in assay [5] (setting [7]) is 68%; in assay [5] (setting [8]) it was 82% (active); in assay [5] (at 50.0 µM), 69.6%; in assay [6] (setting [7]), 56%; in assay [6] (setting [8]), 73% (active); in assay [6] (at 50.0 µM) it was 86.2% (active).
As for `CN(C)CCCC1(c2ccccc2)SC(C)(C)c2ccc(Cl)cc21` (configuration not stated), the growth inhibition in assay [1] (setting [7]) was -36%; in assay [1] (setting [8]), 28%; in assay [1] (at 50.0 µM) it was 15.3%; in assay [2] (setting [7]), -4%; in assay [2] (setting [8]) it was 7%; in assay [2] (at 50.0 µM), 28.9%. Besides, the growth inhibition in assay [3] (setting [7]) was 0%; in assay [3] (setting [8]), 39%; in assay [3] (at 50.0 µM), 44.2%; in assay [4] (setting [7]), 0%; in assay [4] (setting [8]), 0%; in assay [4] (at 50.0 µM) it was -9.75%. Also, the growth inhibition is -2% in assay [5] (setting [7]); 11% in assay [5] (setting [8]); 19.3% in assay [5] (at 50.0 µM); 11% in assay [6] (setting [7]); 56% in assay [6] (setting [8]); 66% in assay [6] (at 50.0 µM).
As to `O=C(CBr)Oc1ccc(-c2cccc(Br)c2)cc1`, the growth inhibition in assay [1] (setting [7]) is 1%; in assay [1] (setting [8]), 99% (active); in assay [1] (at 50.0 µM) it was 99.7% (active); in assay [2] (setting [7]), 6%; in assay [2] (setting [8]), 99% (active); in assay [2] (at 50.0 µM), 99.5% (active). Further, the growth inhibition in assay [3] (setting [7]) is 15%; in assay [3] (setting [8]) it was 100% (active); in assay [3] (at 50.0 µM), 99.6% (active); in assay [4] (setting [7]) it was -14%; in assay [4] (setting [8]) it was 99% (active); in assay [4] (at 50.0 µM), 98.6% (active). Besides, the growth inhibition in assay [5] (setting [7]) was -6%; in assay [5] (setting [8]), 99% (active); in assay [5] (at 50.0 µM), 99.6% (active); in assay [6] (setting [7]), 4%; in assay [6] (setting [8]) it was 99% (active); in assay [6] (at 50.0 µM), 99.2% (active).
Regarding `N#C/C(=C1/C(=O)c2ccccc2-c2ccccc21)c1ccccc1`, the growth inhibition in assay [1] (setting [7]) is 92% (active); in assay [1] (setting [8]) it was 97% (active); in assay [1] (at 50.0 µM), 97.2% (active); in assay [2] (setting [7]), 100% (active); in assay [2] (setting [8]), 99% (active); in assay [2] (at 50.0 µM), 98.2% (active). Also, the growth inhibition in assay [3] (setting [7]) was 99% (active); in assay [3] (setting [8]) it was 99% (active); in assay [3] (at 50.0 µM), 97.6% (active); in assay [4] (setting [7]) it was 61%; in assay [4] (setting [8]), 97% (active); in assay [4] (at 50.0 µM) it was 98.2% (active). Further, the growth inhibition in assay [5] (setting [7]) was 99% (active); in assay [5] (setting [8]), 98% (active); in assay [5] (at 50.0 µM) it was 98% (active); in assay [6] (setting [7]) it was 99% (active); in assay [6] (setting [8]) it was 99% (active); in assay [6] (at 50.0 µM), 98.7% (active).

The values are drawn from PubChem BioAssay (NCI).
